# Measurements reported in publication PMC4336329 (PLoS ONE, 2015).
# Among all 310,000 compounds or so, about 2,200 (0.71%) showed an effect of 50% or more. Effects have a minus sign here. The list comes from a sample in which strong results are over-represented; it also holds similar structures and randomly drawn compounds.
# Molecular target: human ether-à-go-go-related gene (hERG) potassium channel (human, UniProt Q12809)
# Experiment: primary screen, population patch clamp on CHO cells stably expressing hERG; higher = less effect of the substance
# Sequence of human ether-à-go-go-related gene (hERG) potassium channel (Q12809 whole entry, looked up): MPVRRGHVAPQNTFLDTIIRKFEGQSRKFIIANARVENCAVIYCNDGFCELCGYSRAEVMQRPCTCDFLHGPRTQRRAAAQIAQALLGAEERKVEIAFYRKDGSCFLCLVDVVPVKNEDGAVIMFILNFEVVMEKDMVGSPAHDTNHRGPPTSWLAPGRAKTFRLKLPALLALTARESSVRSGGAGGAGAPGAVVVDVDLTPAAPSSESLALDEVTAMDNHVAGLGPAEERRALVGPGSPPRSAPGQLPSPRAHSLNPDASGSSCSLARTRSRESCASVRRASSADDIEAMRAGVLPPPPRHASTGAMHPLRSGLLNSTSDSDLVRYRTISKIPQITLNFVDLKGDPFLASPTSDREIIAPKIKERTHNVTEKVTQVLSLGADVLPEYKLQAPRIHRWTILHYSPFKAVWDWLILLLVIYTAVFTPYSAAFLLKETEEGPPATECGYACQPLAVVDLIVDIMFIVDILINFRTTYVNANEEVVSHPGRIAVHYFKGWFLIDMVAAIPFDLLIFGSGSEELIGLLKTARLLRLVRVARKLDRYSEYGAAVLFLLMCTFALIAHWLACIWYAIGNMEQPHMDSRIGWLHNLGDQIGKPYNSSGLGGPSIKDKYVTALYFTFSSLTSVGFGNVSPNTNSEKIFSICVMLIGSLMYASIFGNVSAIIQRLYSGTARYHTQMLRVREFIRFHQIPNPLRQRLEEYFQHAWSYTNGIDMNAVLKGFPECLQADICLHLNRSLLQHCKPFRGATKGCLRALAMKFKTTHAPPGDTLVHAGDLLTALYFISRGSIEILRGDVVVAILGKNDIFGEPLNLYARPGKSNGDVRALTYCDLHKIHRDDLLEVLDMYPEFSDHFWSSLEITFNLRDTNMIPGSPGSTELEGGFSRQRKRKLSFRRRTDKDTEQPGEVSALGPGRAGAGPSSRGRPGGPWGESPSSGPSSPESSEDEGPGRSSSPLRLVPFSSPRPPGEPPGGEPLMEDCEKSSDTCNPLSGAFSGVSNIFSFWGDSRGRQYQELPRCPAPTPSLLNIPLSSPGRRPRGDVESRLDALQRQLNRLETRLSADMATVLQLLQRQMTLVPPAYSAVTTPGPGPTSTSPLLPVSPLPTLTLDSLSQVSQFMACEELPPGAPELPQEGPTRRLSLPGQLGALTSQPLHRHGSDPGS
row,Structure (SMILES),"hERG current change (%, negative = inhibition) at 1uM [%]"
1,CCC(=O)N1CCN(c2ccccc2NC(=O)c2ccc(-c3cccc([N+](=O)[O-])c3)o2)CC1,-3.2
2,O=C(CN1CCC(C(=O)c2ccc(F)cc2)CC1)Nc1ccc(F)cc1,-31.6
3,O=C1N(Cc2cccc(Cl)c2)C[C@@H]2C[C@@H](c3cccc4cccnc34)N3CCC[C@@]123,-63.8
4,CC1CCCCN1CCCNC(=O)c1nn(C)c2c1CSc1ccccc1-2 (centres unmarked),-23.4
5,O=C(c1csc2c1CCCC2)N1CCN(c2ccc(F)cc2)CC1,2.84
6,O=C(c1ccco1)N1CCN(C(=O)c2ccc(-c3cccc(C(F)(F)F)c3)o2)CC1,-63.5
7,Cc1ccc(S(=O)(=O)N2CCCC2CNC(=O)C(=O)NCCN2CCOCC2)cc1 (centres unmarked),16.8
8,Cc1ccccc1OCCC(=O)OCC(=O)c1c(N)n(CC(C)C)c(=O)n(C)c1=O,-63.8
9,CCOc1ccccc1CN1CCN(C/C=C/c2ccc(OC)cc2)CC1CCO (centres unmarked),-13.6
10,COc1ccc(OCCC(=O)c2ccc(OC)cc2)cc1,4.68
11,COC(=O)c1ccc(CN2CCC(CO)(Cc3cccc(OC)c3)CC2)cc1,-45.3
12,CC(C)c1cc(N=NC(N)=O)cc(C(C)C)c1O,6.77
13,C/C=C/c1ccc(OC(C)=O)c(OC)c1,8.76
14,COc1ccccc1Nc1ncnc2ccc(C)cc12,12.7
15,COc1ccc(CSC2=NCCN2)cc1Cl.Cl,-7.52
16,COc1ccnc2c1c(=O)n(Cc1cccc(F)c1)c(=O)n2C,8.91
17,O=C(CCc1nnc(-c2ccccc2)o1)NCc1cc(F)ccc1F,0.576
18,CSc1ccc(CN2CCC(CO)(CCOc3ccccc3)CC2)cc1,-81.2
19,CN1CCN(CC(=O)Nc2c(C(=O)c3ccccc3)oc3ccccc23)CC1,-83.2
20,CC(=O)Nc1cc(C(C)(C)C)c(O)c(C(C)(C)C)c1,13.4
21,O=C(CCN1CCCCC1)NCC(=O)Nc1ccc(Br)cc1C(=O)c1ccccc1,-78.1
22,CCOC(=O)C1(Cc2ccccc2C(F)(F)F)CCN(CCCn2cccn2)CC1,-49.2
23,C/C=C(\C)C(=O)NCCN1C2=NC[C@H](C(C)C)N2C[C@@H]1Cc1ccc(OC)cc1,-46.6

row,Structure (SMILES),"hERG current change (%, negative = inhibition) at 1uM [%]"
1,COc1ccc(C(CCN2CCOCC2)c2c(OC)cc(OC)c3c(C)cc(=O)oc23)cc1 (centres unmarked),-32.6
2,COC(=O)C(C)NS(=O)(=O)c1ccc(NC(C)=O)cc1 (centres unmarked),1.66
3,COc1ccc(NC(=O)N2CC(C)OC(C)C2)cc1OC (centres unmarked),9.39
4,CC1C=CCC2C(=O)N(c3ccccc3OC(=O)c3cccs3)C(=O)C12 (centres unmarked),9.04
5,CCNc1nc(N)nc(Oc2ccc(OCCOc3ccccc3)nn2)n1,8.36
6,C[C@@H]1CN=C2N(CCNC(=O)CCC3CCCCC3)[C@H](Cc3ccc(O)cc3)CN21,7.9
7,O=C(Cn1cnc2ccccc21)Nc1ccc(C(=O)O)cc1.O=C(O)C(=O)O,-52.9
8,O=C(O)COc1ccccc1,14.1
9,COC(=O)c1ccc(NC(=O)CCN2CCN(CCC(=O)Nc3ccc(C(=O)OC)cc3)CC2)cc1,1.76
10,CCn1nccc1C(=O)Nc1cc(Cl)ccc1Cl,0.897
11,N=c1c(C(=O)NC2CCCC2)cc2c(=O)n3ccccc3nc2n1CC1CCCO1 (centres unmarked),-94.4
12,O=c1c2cn[nH]c2[nH]c(=S)n1-c1ccccc1,14.3
13,N#Cc1ccc(-c2ccc(OCC3CNC(=O)O3)cc2)cc1 (centres unmarked),8.74
14,COc1cc2c(cc1OC)CN(Cc1cc(=O)n3c(-c4ccccc4)csc3n1)CC2,14.9
15,CN1C[C@H](CNC(=O)OCc2ccccc2)C[C@@H]2c3cccc4c3c(cn4C)C[C@H]21,-1.63
16,Cc1ccc(Cn2nnnc2CN2CCC(c3nc4ccc(Cl)cc4[nH]3)CC2)cc1,4.97
17,O=C(O)C(=O)O.c1ccc(COc2ccc(OCCCN3CCCC3)cc2)cc1,-39.1
18,CC[n+]1c(/C=C/Nc2ccccc2)oc2ccccc21.[I-],-64.9
19,COc1ccc(CCn2c(=N)c(C(=O)NCC3CCCO3)cc3c(=O)n4cccc(C)c4nc32)cc1 (centres unmarked),-88.1
20,CCCC1CC(C)(c2csc(Nc3ccc(OCC)cc3)n2)OC1=O (centres unmarked),-0.99
21,CCn1c(SCC(=O)Nc2ccccc2)nnc1-c1cccs1,-13.8
22,CC(=O)Nc1ncc(Cc2cccc(Cl)c2)s1,9.23
23,COc1ccc(NC(=O)CN2CCN(S(=O)(=O)N(C)C)CC2)cc1,13.9

row,Structure (SMILES),"hERG current change (%, negative = inhibition) at 1uM [%]"
1,COc1cc(CN2CCC(CO)(CCOc3ccccc3)CC2)cc(OC)c1,-8.26
2,O=C(O)C(=O)O.OCCN1CCN(CC(O)COC(c2ccc(F)cc2)c2ccc(F)cc2)CC1 (centres unmarked),-20.2
3,COc1ccc(CCNC(=O)c2ccc(CN3CCC(Cc4ccccc4)CC3)cc2)cc1OC,-3.19
4,COc1ccc(NC(=O)NCCCCc2ccccc2)cc1,6.14
5,CCC(CC)C(=O)Nc1ccc(C)c(O)c1,5.34
6,N#Cc1cc([N+](=O)[O-])ccc1N1CCCC1,-12.3
7,Cc1ccc(C)c(CSC2=NCCN2S(=O)(=O)c2ccccc2)c1,7.31
8,CC1CCCCC1NC(=O)CCn1c(=O)sc2ccccc21 (centres unmarked),18
9,O=C(CN1CCN(C(=O)c2ccccc2)CC1)Nc1ccc(Br)cn1,-72.1
10,COc1ccc(CNC(=O)C2(CC3CC(c4ccccc4)=NO3)CCN(C(=O)C3(C)CC3)CC2)cc1 (centres unmarked),-37.1
11,CN(CC1CCN(CCc2cccc(C(F)(F)F)c2)CC1)C(=O)c1ccccc1,-56.1
12,COc1ccc(CN2CCOCCOCCOCCOCCOCC2)cc1,7.46
13,N#Cc1c(N2CCCC(O)C2)nc(N)c2c(N)nc3c(c12)CC(=O)N3C12CC3CC(CC(C3)C1)C2 (centres unmarked),8.76
14,CC1CN(C(=O)CCC(=O)NCCCN2CCN(Cc3ccccc3)CC2)c2cc(Cl)ccc2O1 (centres unmarked),-68.1
15,O=C(COc1ccc(Cl)cc1)N1CCN(Cc2ccccc2)CC1,3.32
16,CCOC(=O)Nc1ccc2c(c1)Nc1ccccc1S2,9.07
17,COc1ccccc1C(C)Nc1nc(-c2cccnc2)nc2ccccc12 (centres unmarked),12.2
18,Cc1nn2c(NCCOCCO)c3c(nc2c1-c1ccccc1)CCCC3,-75.3
19,O=C(CSc1nc2ccccc2c(=O)n1Cc1ccco1)N1CCCC1,-81.3
20,CN(CCNC(=O)c1ccc(CS(=O)(=O)c2c(Cl)cccc2Cl)o1)CCc1ccccc1,-50.4
21,OCCC1CN(Cc2cc(F)ccc2-n2cccn2)CCN1C1CCCC1 (centres unmarked),3.09
22,Cn1c(-c2cccc([N+](=O)[O-])c2)cnc1NCc1cccc([N+](=O)[O-])c1.O=C(O)C(=O)O,-28.2
23,Cc1cccc(N2CCN(CC(O)COCc3cccs3)CC2)c1C (centres unmarked),-63.9

row,Structure (SMILES),"hERG current change (%, negative = inhibition) at 1uM [%]"
1,CC(=O)Nc1ccc(Oc2sc(C(=O)c3ccccc3)c(N)c2C#N)cc1,9.56
2,CC(C)(C)c1csc(NC(=O)c2c(F)c(F)c(F)c(F)c2F)n1,-2.19
3,COc1ccc(CCNC(=O)c2cnc3ccccn3c2=O)cc1,-1.13
4,CC(NC(=O)c1cccc(S(=O)(=O)N(C)C)c1)c1nc2ccccc2[nH]1 (centres unmarked),9.08
5,COc1ccc(S(=O)(=O)N2CCCC2CNC(=O)C(=O)Nc2ccc(C)cc2)cc1 (centres unmarked),-0.606
6,CCn1nc(NC(=O)COC)c2cc3cc(C)ccc3nc21,9.09
7,COc1ccc2c(c1)Sc1ccccc1N2CCN(C)C.O=C(O)C(=O)O,2.44
8,CCN1CCN(c2c(Cl)cccc2NC(=O)c2ccc([N+](=O)[O-])o2)CC1,-77
9,CCN(C1CCCCC1)S(=O)(=O)CCNC(=O)c1ccccc1,2.25
10,COc1ccccc1N1CCN(C(=O)CCCN2C(=O)c3cccc4cccc(c34)C2=O)CC1.Cl,-89.5
11,O=C(CCc1ccccc1)N1CCN(c2ccc([N+](=O)[O-])cc2)CC1,-67.4
12,COc1ccc(N(C(=O)Cn2nnc3ccccc32)C(C(=O)NC(C)(C)C)c2ccc(OC)c(O)c2)cc1 (centres unmarked),14.6
13,Cn1c(SCc2ccc3c(c2)OCO3)nnc1-c1ccccc1,10.4
14,CN(CC#CC(O)(c1ccccc1)c1ccccc1)C(C)(C)C,-40.8
15,COc1ccc(CCC(=O)Nc2nc3ccccc3[nH]2)cc1,5.78
16,CCCNc1nc(C)cc(-c2cc(C(=O)NCc3ccccc3)on2)n1,12
17,COC(=O)c1ccccc1C(=O)N(Cc1cccnc1)CC1CCCN(C2CCCCC2)C1 (centres unmarked),-7.49
18,COc1ccc(-c2nn(C)c(=O)c3ccccc23)cc1CNC(=O)CN1CCOCC1,6.56
19,O=C(Oc1ccc(N(C(=O)c2ccncc2)S(=O)(=O)c2cccs2)cc1)c1ccncc1,11.4
20,CCOc1ccc(-c2nc(CN3CCCC(C(=O)N4CCOCC4)C3)c(C)o2)cc1 (centres unmarked),-5.79
21,O=C1C=C(Nc2ccc(Cl)cc2)CC(c2ccco2)C1 (centres unmarked),4.78
22,CCCCNC(=O)COC(=O)c1cc(C)oc1C,8.11
23,COC(=O)c1ccccc1NC(=S)NC(=O)c1ccc(C)cc1,9.88
